This passage reports remaining activity results from PubChem BioAssay.

Values without a mark were called inactive. No rule for the calls is given here.

In the experiment the test system is Aerobactin synthetase IucA (Klebsiella pneumoniae, hypervirulent). Briefly: biochemical IucA inhibition screen of LOPAC library by absorbance (AID 1346212).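 Also: 100% = no compound wells and 0% = no enzyme wells.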 The conditions noted are these: IucA enzyme assay, absorbance (OD) readout; stronger effect = lower value;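 tested at 8 µM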.
Broadly, the remaining activity is the signal under treatment as a percentage of the control signal. In the case of `CN(C)CC[C@@H](c1ccc(Br)cc1)c1ccccn1`, the remaining activity is 88.6%.

In the case of `Nc1ccn([C@H]2CC[C@@H](CO)O2)c(=O)n1`, the remaining activity is 121%.

With `COc1ccc(C(=O)NCc2cccnc2)cc1C(=O)NCc1cccnc1`, the remaining activity was 103%.

On to `c1cnc2c(c1)ccc1cccnc12`, for which the remaining activity is 101%.

Take `NCCCCCCCCCCN`: the remaining activity was 104%.

For the molecule `CC(=O)O[C@]1(C(C)=O)CC[C@H]2[C@@H]3C=C(Cl)C4=CC(=O)[C@@H]5C[C@@H]5[C@]4(C)[C@H]3CC[C@@]21C`, the remaining activity is 95.7%.

As for `CN1CCN(c2nc3cc(C(F)(F)F)ccc3n3cccc23)CC1`, the remaining activity is 94.3%.

With `Nc1nc2ccc(OC(F)(F)F)cc2s1`, the remaining activity is 98.9%.

Take `CC(C)[N+]1(C)[C@@H]2CC[C@H]1CC(OC(=O)C(CO)c1ccccc1)C2` (stereo not given in full): the remaining activity was 118%.

For the molecule `CN(Cc1cnc2nc(N)nc(N)c2n1)c1ccc(C(=O)N[C@@H](CCC(=O)O)C(=O)O)cc1`, the remaining activity is 117%.

`COc1ccccc1NC(=O)Nc1nc(-c2cccnc2)nc2ccccc12`: the remaining activity is 105%.

Regarding `CNC(=O)[C@H]1O[C@@H](n2cnc3c(NCc4cccc(I)c4)nc(Cl)nc32)[C@H](O)[C@@H]1O`, the remaining activity was 103%.

Consider `CNC[C@H](O)c1ccc(O)c(O)c1`, for which the remaining activity was 94.5%.

Consider `O=C(NCC1CCCCN1)c1cc(OCC(F)(F)F)ccc1OCC(F)(F)F` (stereo not given), for which the remaining activity was 91.1%.

As for `NCCS(=O)O`, the remaining activity was 101%.

For `N[C@@H](Cc1ccc(O)c(I)c1)C(=O)O`, the remaining activity was 121%.

As to `O=C(O)CN(CCN(CC(=O)O)CC(=O)O)CCN(CC(=O)O)CC(=O)O`, the remaining activity is 90.9%.

In the case of `Cc1oncc1C(=O)Nc1ccc(C(F)(F)F)cc1`, the remaining activity was 110%.

For the molecule `Nc1nc(N)c2nc(CNc3ccc(C(=O)N[C@@H](CCC(=O)O)C(=O)O)cc3)cnc2n1`, the remaining activity is 112%.

On to `NC(=O)c1cc[n+](CC2=C(C(=O)O)N3C(=O)[C@@H](NC(=O)[C@@H](c4ccccc4)S(=O)(=O)[O-])[C@H]3SC2)cc1`, for which the remaining activity was 107%.
